Bioassay records as filed in PubChem BioAssay.
TDP1 block: TDP1 (human) enzyme inhibition; Q9NUW8; recombinant TDP1, AlphaScreen DNA substrate cleavage; Potency, µM (highest dose often 130 µM), without a hit: top-dose activity change, negative = inhibition, hits mostly inhibitors; actives 0.28% (n = 350,000); AID 485290; further: nearly all actives have a fitted effect of over 40% in size
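E. coli-derived human Tdp1, 1 nM final. Cpd preinc 15 min RT; substrate 15 nM final, 5 min RT; AS bead mix 10 ug/ml final, 10 min RT. Signal loss = tyrosine-FITC cleavage. No-enzyme wells = max signal.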
PLK1 PBD inh: PLK1 (human) polo-box domain binding inhibition; actives 2.8% (n = 360,000); Plk1 PBD binding of FITC phosphopeptide, fluorescence polarization; Potency, µM, for inactives: max response, negative = inhibition, usual class: inhibitors; further: series mostly up to about 57 µM; nearly all actives have a fitted effect of over 65% in size
KAT2A inh: GCN5L2 (KAT2A) acetyltransferase inhibition; Q92830; GCN5L2 HAT assay, ThioGlo1 CoA-SH fluorescence; Potency, µM (series often up to 58.9 µM), without a hit: at the top dose activity change, negative = inhibition, hits mostly inhibitors; actives 0.21% (n = 390,000)
Target sequence (Q92830 whole entry, looked up): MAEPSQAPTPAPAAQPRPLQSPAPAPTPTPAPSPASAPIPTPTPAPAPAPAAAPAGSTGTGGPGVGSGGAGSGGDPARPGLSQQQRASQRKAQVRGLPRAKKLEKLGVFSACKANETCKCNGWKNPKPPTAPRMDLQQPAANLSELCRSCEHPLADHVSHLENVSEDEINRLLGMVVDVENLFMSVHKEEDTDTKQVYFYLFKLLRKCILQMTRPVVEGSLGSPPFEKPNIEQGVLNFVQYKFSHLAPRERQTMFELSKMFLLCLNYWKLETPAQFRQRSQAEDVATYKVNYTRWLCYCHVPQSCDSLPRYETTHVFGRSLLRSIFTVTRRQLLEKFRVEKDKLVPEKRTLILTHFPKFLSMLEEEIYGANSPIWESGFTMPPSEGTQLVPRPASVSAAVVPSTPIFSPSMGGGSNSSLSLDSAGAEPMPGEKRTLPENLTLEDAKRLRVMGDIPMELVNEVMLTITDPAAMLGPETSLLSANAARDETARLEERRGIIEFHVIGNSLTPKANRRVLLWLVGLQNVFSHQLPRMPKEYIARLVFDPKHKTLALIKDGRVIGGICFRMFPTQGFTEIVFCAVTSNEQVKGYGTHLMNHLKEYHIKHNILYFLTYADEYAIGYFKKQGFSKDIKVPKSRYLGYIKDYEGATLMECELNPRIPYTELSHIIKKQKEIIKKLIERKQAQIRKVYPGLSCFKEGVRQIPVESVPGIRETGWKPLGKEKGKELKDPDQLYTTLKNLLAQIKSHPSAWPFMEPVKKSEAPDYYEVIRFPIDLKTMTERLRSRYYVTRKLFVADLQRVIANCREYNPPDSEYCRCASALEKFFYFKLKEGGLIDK
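Titration-based screen in which CoA formation is detected via maleimide probe ThioGlo1 (50uM) turning fluorescent on thiol reaction; substrates H3(1-25) 75uM and acetyl-CoA 70uM, GCN5L2 20nM, 20 min incubation at room temperature.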
DT40 TDP1 CPT: growth inhibition of DT40 Tdp1-/-;hTDP1 cells with camptothecin (screen for TDP1 inhibitors). chicken DT40 Tdp1-/-;hTDP1 cells + 20 nM CPT, ATP luminescence, 48 h. actives 12% (n = 420,000). Potency, µM (titrated, usually from 46.2 µM), for inactives: at the highest dose activity change, negative = growth inhibition, most hits filed as inhibitors; further: nearly all actives have a fitted effect of over 55% in size
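Cell growth measured by CellTiter-Glo luminescence after a minimum 48 h, 37 C compound exposure with 20 nM CPT in Tdp1-knockout DT40 cells stably expressing hTDP1, seeded 400/well; qHTS titration format.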
TDP1 cell noCPT: qHTS for Inhibitors of human tyrosyl-DNA phosphodiesterase 1 (TDP1): qHTS in cells in absence of CPT. actives 15% (n = 420,000). Potency, µM (doses to about 46.2 µM), inactives show at the top dose activity change, negative = growth inhibition, actives largely listed as inhibitors. DT40 Tdp1-/- hTDP1 cells, no CPT, ATP luminescence, 48 h; further: nearly all actives have a fitted effect of over 55% in size
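Seeded 400 DT40-hTDP1 cells/well (vehicle DMSO, no 20 nM CPT); pinned compounds; ≥48 hr at 37 °C; CellTiter-Glo luminescence as viability measure.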
VDR inhibitor: blocks the human vitamin D receptor; Potency, µM, without a hit: max response, negative = inhibition, hits mostly inhibitors; VDR-SRC2-3 peptide fluorescence polarization, 2 h; actives 0.93% (n = 400,000); AID 504847
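Signal is fluorescence polarization, reporting how far test compounds block the interaction of VDR with the SRC2-3 coregulator peptide after a 2 h room-temperature incubation.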
Starred values were filed as active, the others as inactive; ? = inconclusive; . = not tested or not shown; [ ] = dose if it differs, or a comment. An excerpt weighted towards active compounds, which were near 18% of everything screened. The call rests on the fitted dose curve; in most records, active means well fitted curve in the direction sought with a large enough effect; inconclusive means small, poorly fitted or top-dose-only effect, or another doubt; inactive means no such curve, though single readings can be large; an effect the other way counts as inactive or inconclusive. On the % scale 0 is the no-effect control and ±100 the full control effect; potency means the concentration at half of the fitted maximal effect.

SMILES | TDP1 block | PLK1 PBD inh | KAT2A inh | DT40 TDP1 CPT | TDP1 cell noCPT | VDR inhibitor
CC1=C(C(=O)OC2CCCC2)C(c2ccc(F)cc2F)CC(=O)N1 (stereo not given) | 0% | . | -6% | ? | ? | -2%
CC1=C(C(=O)Nc2ccccc2)C(c2ccncc2)C(C#N)=C(SCC(=O)NC2CC2)N1 (stereo not given) | -1% | -8% | -17% | -15% | -15% | 18%
COc1ccc(C(O)c2nc(-c3cnn(C)c3)cs2)cc1 (stereo not given) | . | -2% | . | ? | ? | .
COc1ccc(CCN(C)C(=O)C(CCSC)NC(=O)c2ccco2)cc1OC (stereo not given) | 2% | 0% | 0% | -20% | -1% | 1%
COc1cccc(CNC(=O)C2CCC(=O)N(C3CC3)C2)c1OC (stereo not given) | . | -13% | -9% | -1% | 10% | 7%
COc1ccc(OC)c(NC(=O)C2(C)CCN2C(=O)C2(c3ccccc3)CCCC2)c1 (stereo not given) | . | -8% | . | ? | 23µM* | .
CCN1C(=O)[C@@H]2[C@@H](c3ccc(-c4ccc(F)cc4)cc3)N3CCC[C@@]3(C(=O)OC)[C@@H]2C1=O | 10% | -4% | -4% | ? | ? | -16%
COc1ccc(OCCN2C(=O)c3cccc(N)c3C2=O)cc1 | . | 7% | -5% | 0% | -15% | 0%
Cc1ccc(Nc2c([N+](=O)[O-])ccc3nonc23)cc1C | . | -2% | 2% | -3% | 2% | -1%
Cc1ccc(C(=O)NCC(=O)OCc2cc(=O)n3c(C)csc3n2)cc1 | 6% | . | 0% | -4% | 0% | 4%
CCOC(=O)Cc1csc(NC(=O)/C=C/c2ccc(Cl)cc2)n1 | -2% | -5% | -20% | 18µM* | ? | -1%
CCc1nnc(NS(=O)(=O)c2ccc(N/C=C\C(=O)c3ccc4ccccc4c3)cc2)s1 | -11% | 24µM* | -9% | ? | ? | -23%
O=C(CSc1nnc(SCc2ccccc2)s1)N/N=C/C=C\c1ccco1 | ? | ? | 35% | ? | ? | ?
C/C(CCC(=O)OC[C@@H]1O[C@H](C#Cc2ccccc2)C=C[C@@H]1Oc1ccc(C)cc1)=N/O[C@@H](C)c1cn([C@H]2COC[C@H]2O)nn1 | 10%[21 µM] | . | . | . | . | .
CCCCc1ccc(NC(=O)CSc2nc(=O)n(CCN(CC)CC)c3c2CCCC3)cc1 | 1% | -12% | -2% | ? | 23µM* | -6%
CC(=O)N(CC(O)CN(C(C)=O)c1c(I)c(C(=O)NC[C@@H](O)CO)c(I)c(C(=O)NC[C@@H](O)CO)c1I)c1c(I)c(C(=O)NC[C@@H](O)CO)c(I)c(C(=O)NC[C@@H](O)CO)c1I | 13%[21 µM] | . | -26%[21.4 µM] | . | . | -7%
COc1ccc(C2Nc3ccc(NC(=O)CO)cc3C(=O)N2Cc2cccc(Cl)c2)cc1COc1ccc(NC(C)=O)cc1 (stereo not given) | -9% | . | . | ? | 11µM* | -8%
CNCCC=C1c2ccccc2C=Cc2ccccc21 | 3%[21 µM] | -13% | ? | 16µM* | 13µM* | -18%
Cc1cc(C)cc(-n2ncc3c2CCCC3NC(=O)CN2CCCCC2=O)c1 (stereo not given) | . | 2% | . | -1% | 2% | 11%
COc1cccc(NC(=O)Cn2c(=O)n(CC(=O)NCc3ccc(C)cc3)c(=O)c3sccc32)c1 | 3% | . | -8% | ? | -25% | 18%
O=C1NC(=O)C(c2ccccc2)(c2ccc(Cl)cc2Cl)N1 (stereo not given) | . | 3% | . | -54% | ? | -20%
Cc1nn(-c2ccccc2)c(N)c1Sc1ccccc1[N+](=O)[O-] | 5% | -16% | -8% | ? | 16µM* | -22%
CCOc1ccc(NCc2cccn2-c2nnc(N3CCC(C(=O)NCCOC)CC3)s2)cc1 | 5% | . | -5% | ? | ? | -6%
CC(=O)N(C[C@@H](O)CO)c1c(I)c(C(=O)NC[C@@H](O)CO)c(I)c(C(=O)NC[C@@H](O)CO)c1I | 4%[56.1 µM] | . | 10µM* | . | . | 2%
O=C(CCC1CCCN(C(=O)c2ccc3cc[nH]c3c2)C1)N1CCN(c2ccccn2)CC1 (stereo not given) | -1% | -10% | 2% | 16µM* | ? | -14%
CCN(C(=S)NC(=O)c1ccccc1Br)C1CCCCC1 | 8% | 5% | 0% | 16µM* | ? | -12%
Cc1cccc(NC(=O)Cn2c(=O)n(CC3CCC(C(=O)NCCc4ccccc4)CC3)c(=O)c3ccccc32)c1 (stereo not given) | 0%[12.3 µM] | . | 0% | 18µM* | ? | -12%
O=C(COC(=O)C1CCC(=O)N1)Nc1ccccc1Br (stereo not given) | 8% | 21µM* | 1% | ? | ? | 22µM*
